An excerpt weighted towards active compounds, which were near 6.9% of everything screened.
S-ASM inh: inhibitors of human secretory acid sphingomyelinase. hit rate 0.006% among 340,000. AID 504937. Potency, µM (series often up to 57.5 µM), for the others: at the highest dose activity change, negative = inhibition, most hits filed as inhibitors. placental ASM, HMU-PC fluorogenic substrate, 60 min; also: potency is read from the fitted curve at half-maximal effect
Target sequence (P17405 47-631 limits assumed): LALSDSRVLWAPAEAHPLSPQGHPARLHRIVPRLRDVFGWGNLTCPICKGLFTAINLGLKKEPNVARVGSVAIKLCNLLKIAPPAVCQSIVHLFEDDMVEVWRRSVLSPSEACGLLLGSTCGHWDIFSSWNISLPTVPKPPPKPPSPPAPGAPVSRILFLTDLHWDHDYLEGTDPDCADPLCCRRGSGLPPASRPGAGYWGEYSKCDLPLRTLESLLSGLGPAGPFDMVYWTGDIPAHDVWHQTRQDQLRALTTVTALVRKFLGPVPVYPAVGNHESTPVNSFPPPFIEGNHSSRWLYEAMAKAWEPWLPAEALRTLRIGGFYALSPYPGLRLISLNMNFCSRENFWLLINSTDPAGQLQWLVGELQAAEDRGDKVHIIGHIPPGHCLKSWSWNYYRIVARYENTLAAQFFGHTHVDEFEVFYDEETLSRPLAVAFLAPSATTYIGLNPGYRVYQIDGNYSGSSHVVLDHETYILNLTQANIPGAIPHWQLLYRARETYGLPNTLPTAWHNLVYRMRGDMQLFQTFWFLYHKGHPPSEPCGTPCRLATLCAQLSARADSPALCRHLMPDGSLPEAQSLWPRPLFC
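Steps: dispense placental human ASM, pin compound, wait 10 min at room temperature, add HMU-PC0 substrate at 9 uM final, incubate 60 min at 37 °C, add stop solution raising pH to 10, read fluorescence.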
SW480 rerep: DNA re-replication induction in SW480 cells; SW480 DNA re-replication, Hoechst DNA content imaging, 48 h; Potency, µM (titrated, usually from 46.1 µM), inactives show at the highest dose re-replication activation, actives largely listed as activators; hit rate 1.8% among 340,000; AID 624297; also: potency is read from the fitted curve at half-maximal effect; % of control where 0% means no effect; nearly all actives have a fitted effect of over 55% in size
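Treated cells incubate 48 hr (37 C, 5% CO2), are stained 40 min with Hoechst, and nuclear fluorescence is enumerated; a rise in nuclei with high DNA signal marks re-replication.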
KB-3-1 tox: KB-3-1 parental cell cytotoxicity; KB-3-1 viability, CellTiter-Glo ATP luminescence, 72 h; Potency, µM (series often up to 46.1 µM), actives largely listed as cytotoxic; hit rate 1.4% among 400,000; also: potency is read from the fitted curve at half-maximal effect; % is scaled to controls: 0 for no effect and ±100 for the full control effect; nearly all actives have a fitted effect of over 60% in size
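72 h, 37 °C compound treatment of KB-3-1 parental cells; CellTiter-Glo added, 10 min, luminescence read. Data corrected against DMSO-only plates and normalized before curve fitting.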
MCF10A rerep: induces DNA re-replication in MCF 10a normal breast cells; Potency, µM (doses to about 46.1 µM), for inactives: at the top dose activity, positive = re-replication, hits mostly activators; MCF 10A DNA re-replication, Hoechst nuclear intensity, 48 h; hit rate 2.9% among 350,000; also: potency is read from the fitted curve at half-maximal effect; % of control where 0% means no effect; nearly all actives have a fitted effect of over 50% in size
KB-V1 cytotox: kills drug-selected multidrug resistant KB-V1 cells | Potency, µM (doses to about 46.1 µM), hits mostly cytotoxic | KB-V1 MDR cells viability, CellTiter-Glo, 72 h | AID 1347076 | hit rate 3.4% among 400,000; also: potency is read from the fitted curve at half-maximal effect; % is scaled to controls: 0 for no effect and ±100 for the full control effect; nearly all actives have a fitted effect of over 60% in size
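Compound-treated KB-V1 multidrug-resistant cells, 72 h, 37 degrees C; viability by CellTiter-Glo. Fitted qHTS curves give the values.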
Giardia kill: Giardia lamblia killing | activity change, % at 7.66 µM, hits read low | hit rate 0.15% among 340,000 | Giardia lamblia trophozoite viability | AID 540267; in the data active = activity change below about -80%; inconclusive = between about -30% and that limit;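 also: parasites exposed to compound for two days anaerobically before the ATP read; % is scaled to controls: 0 for no effect and ±100 for the full control effect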
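Luminescence from cellular ATP indicates surviving trophozoites (100 cells/well) following 48 hrs anaerobic compound treatment at 37 deg C; signal develops 15-30 min at room temperature.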
Active calls of the source: *; i = inactive; ? = inconclusive; / = no result shown; [ ] = remark or other dose. Unless noted, calls follow the shape of the dose curve; as a rule, active = well fitted curve in the direction sought with a large enough effect; inconclusive = small, poorly fitted or top-dose-only effect, or another doubt; inactive = no such curve, though single readings can be large; an effect the other way counts as inactive or inconclusive.

SMILES	S-ASM inh	SW480 rerep	KB-3-1 tox	MCF10A rerep	KB-V1 cytotox	Giardia kill
CC(=O)c1c(C)nn(CC(O)COc2ccc3c(c2)CCC3)c1C (centres undefined)	2%	7%	i	-2%	10µM*	24
O=C(NCc1ccc(F)cc1)c1ccc2c(c1)nnn2C1CCCC1	/	/	i	/	i	/
Cc1ccc(-n2nc3ccc(N)cc3n2)cc1	i	16µM*	i	?	i	-14
CCc1ccc(CN2CCc3nc(Nc4ccccc4)ncc3C2)cc1	/	/	i	/	?	/
Fc1ccc(Nc2cccc3nccnc23)cc1	-9%	-8%	i	-2%	i	19
Cc1ccccc1OCCNc1ccc(C(F)(F)F)cc1[N+](=O)[O-]	-15%	-11%	16µM*	17%	?	-3
COCc1c(C(=O)N2CCc3ccccc32)oc2ccccc12	-2%	26%	i	?	i	9
C=CCn1c(O)c(N=NC(=S)Nc2cccc(OC)c2)c2ccccc21	-15%	-1%	2.3µM*	-33%	?	-10
COc1cc(NC2c3ccccc3C(=O)N2Cc2ccccc2Cl)cc(OC)c1 (centres undefined)	-5%	?	i	9%	i	19
CC1(C(=O)Nc2cccc(Oc3ccccc3)c2)Cc2c(-c3ccccc3)ccnc2O1 (centres undefined)	/	/	?	/	i	/
O=C1OCCN1C(=O)[C@H]1[C@H](c2ccc(Cl)cc2)C(c2ccccc2)=NN1c1ccc(Br)cc1	i	23µM*	i	?	i	-15
Cc1oc(-c2ccccc2Cl)nc1CSc1nncn2c1cc1occc12	/	/	i	/	i	/
COc1ccc(-c2noc(-c3ccc4c(c3)OCO4)n2)cc1	-1%	-4%	i	-2%	i	-19
c1ccc2c(c1)OCCOCCOCCOCCOCCOc1ccccc1OCCOCCOCCO2	4%	?	5.2µM*	?	5.2µM*	16
Cn1c(=O)c2c(nc(NCc3ccco3)n2C)n(C)c1=O	1%	-1%	i	-5%	i	-7
Cc1cccc(NC(=O)c2cccc3c2C(=O)c2ccccc2-3)c1	-8%	-1%	i	22%	6.5µM*	-20
COc1cccc(CNc2sc3c(c2C(=O)Nc2ccc(OC)cc2OC)CCC3)c1	/	/	i	/	i	/
COc1ccccc1N(C)S(=O)(=O)c1ccc(Cl)c(C(=O)OCc2c(C)noc2C)c1	-3%	?	i	16µM*	i	-10
CCCCOc1nnc(-c2ccc(OCC)cc2)c2ccccc12	/	/	i	/	i	/
CC(=NO)C1CCC2C3CCC4CC(=NO)CCC4(C)C3C(C)(O)CC12C (centres undefined)	0%	3%	i	28%	12µM*	3
C[C@@H]1C[C@H]2[C@H]3C[C@@H](F)C4=CC(=O)C=C[C@]4(C)[C@@]3(Cl)[C@@H](O)C[C@@]2(C)[C@@H]1C(=O)COC(=O)C(C)(C)C	/	-1%	/	7%	/	/
Cc1ccc(-n2ncc3c(NCCO)ncnc32)cc1Cl	/	/	i	/	5.8µM*	/
O=C(NNc1ncc(C(F)(F)F)cc1Cl)c1c(Cl)cccc1Cl	-1%	?	5.8µM*	6.5µM*	2.9µM*	7
O=C(Cc1ccc(Cl)cc1)c1c[nH]c(C(=O)NCCCn2ccnc2)c1	-1%	-81%	i	1.8µM*	i	-10
CC(C)(C)[C@H](N)C(=O)N[C@H]1CCC2C3CC=C4C[C@@H](O)CC[C@]4(C)C3CC[C@@]21C (some centres undefined)	-3%	4.6µM*	?	16µM*	?	?
SMILES	S-ASM inh	SW480 rerep	KB-3-1 tox	MCF10A rerep	KB-V1 cytotox	Giardia kill
Cc1ccc(CN=c2c([N+](=O)[O-])nn(-c3cccc(C)c3)n2O)cc1	-7%	11%	i	-4%	i	-83*
COc1cc(-c2ccc3ncnc(NCc4nc(C)cs4)c3c2)cc(OC)c1OC	/	/	i	/	i	/
O=C(CC1C(=O)N(c2ccccc2)C(=O)N1CCC1=CCCCC1)Nc1ccc(F)cc1 (centres undefined)	/	/	i	/	i	/
COc1ccc(-c2nc(SCC(=O)NCc3ccco3)c(-c3ccccc3)[nH]2)cc1OC	-6%	1%	i	21µM*	i	5
COc1ccccc1-c1cc(C(=O)Nc2cccnc2Cl)no1	-1%	8%	i	-10%	i	4
Cc1ccc(C(=O)Nc2nnc(CC(=O)N/N=C/c3ccc(O)c(O)c3)s2)cc1	6%	-10%	i	27%	i	-24
O=S(=O)(c1ccccc1)c1nc(-c2cccs2)oc1SCc1ccccc1Cl	/	/	i	/	i	/
COc1cccc(NC(=O)CSc2nc(-c3ccccc3Cl)nc3c2Cc2c(CO)cnc(C)c2O3)c1	/	/	?	/	i	/
CCOC(=O)C1=C(CS(=O)(=O)c2ccc(F)cc2)NC(=O)NC1c1ccc(OCC)c(OC)c1 (centres undefined)	/	/	i	/	i	/
COc1ccc(C2CC(c3cccc(F)c3)=NN2c2ccc(S(N)(=O)=O)cc2)cc1 (centres undefined)	i	2.3µM*	?	2.1µM*	i	-1
C=CCSc1nc2c(c(=O)[nH]c(=O)n2C)n1C/C=C(/C)Cl	0%	-8%	i	16%	13µM*	0
CNc1c(Cl)cc(C=O)cc1Cl	/	/	?	/	i	/
COc1ccc(NC(=O)CSc2nnc3c4c(nc(-c5ccccc5)n23)CC(C)(C)OC4)cc1	24%	?	i	10%	2.9µM*	18
C=CCSc1cc(C)nc2c(-c3ccccc3)c(C)nn12	-3%	?	?	?	7.3µM*	4
CCOc1ccc(NC(=O)CS(=O)(=O)Cc2nc(-c3ccc(C)cc3)oc2C)cc1	/	/	i	/	i	/
Cc1ccc(-c2nc(C)c(CCNC(=O)c3cccs3)s2)cc1	/	/	i	/	?	/
CC(C)c1ccc(OCC(=O)Nc2c(Cl)ccc3nsnc23)cc1	/	/	i	/	i	/
COc1ccc(CCNc2cc(C)nc3c(-c4ccccc4)c(C)nn23)cc1OC	1%	-34%	i	19%	8.2µM*	7
CCCCCCCCCCCCCC[N+](C)(C)C	/	?	/	46%	/	/
Cc1ccc(OCC(=O)Nc2ccc(S(=O)(=O)Nc3ncccn3)cc2)c(C(C)(C)C)c1	/	/	i	/	i	/
CCCCOC(=O)/C=C/c1ccc(OC(=O)OC)c(OC(=O)OC)c1	50%	?	?	15µM*	i	11
